From PubChem BioAssay
Calls of active or inactive are those of the source.

What was measured:
Albumin (Bos taurus) = Albumin (Bos taurus) (UniProt P02769); experiment: compounds binding labelled BSA control protein – biochemical, small-molecule microarray, Alexa647 label, 635/667 nm fluorescence, artefact control for SMM control protein annotation, profiling panel (AID 1118); details: BSA-A647 binding, fluorescence 635 nm, higher = more signal;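 further: score merges 667 nm emission intensity and signal-to-noise per printed compound spot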
[1] = probe aXIP binding to arrayed compounds – biochemical, NeuroSMM set, 635/667 nm fluorescence, primary screen (AID 1119); details: small-molecule microarray, higher = more signal, called active from +8 up or from −8 down;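 further: probe is the protein aXip251-270 applied at 1 µg/mL to compound-printed slides; binding of probe to printed compounds measured as 667 nm fluorescence plus signal to noise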
[2] = probe aNOTCH3 binding on compound microarray – biochemical, small-molecule microarray, 635/667 nm fluorescence, primary screen (AID 1120); details: higher = more signal;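 further: probe is a biotin-tagged antibody raised against NOTCH3 rather than NOTCH3 protein; score merges spot fluorescence near 667 nm with spot signal to noise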
[3] = probe aNOTCH2 binding on compound microarray – biochemical, small-molecule microarray, 635/667 nm fluorescence, primary screen (AID 1121); details: higher = more signal;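 further: score merges feature fluorescence read at 667 nm with its signal to noise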
[4] = biological target: Carbonic anhydrase 2 (Homo sapiens) (UniProt P00918); experiment: compounds binding carbonic anhydrase 2 – biochemical, small-molecule microarray, Alexa647-labelled CAII, profiling panel (AID 1122); details: CAII-A647 binding fluorescence, higher = more signal
[5] = COS7 lysate on small-molecule microarray, probe aHis, 635 nm (AID 1123); details: COS7 cell lysate, fluorescence, higher = more signal;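 further: z-score combines 667nm fluorescence intensity with signal-to-noise per printed compound spot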
[6] = probe aLAP1 signal on lysate-treated microarray – cell lysate, small-molecule microarray, COS7 lysate, primary screen (AID 1124); details: probe aLAP1, fluorescence, higher = more signal;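 further: lysate comes from COS7 cells expressing LAP1 and is applied at 0.3 µg/mL; score merges spot fluorescence near 667 nm with signal-to-noise over triplicate slides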
Sam68 (KHDRBS1) = experiment: compounds binding KHDRBS1 protein – biochemical, small-molecule microarray, 635 nm fluorescence, primary screen (AID 1125); details: higher = more signal;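 further: score merges 667 nm channel intensity with signal to noise over triplicate slides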
[7] = system: Chordin-like protein 2 (CHRDL2); experiment: compounds binding chordin-like 2 – biochemical, small-molecule microarray, 635 nm fluorescence, primary screen (AID 1126); details: fluorescence 635 nm, higher = more signal;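 further: printed compound slides probed with Chrdl2 protein at 4 µg/mL for 1 h at 4 C; score merges 667 nm emission intensity with signal to noise over three replicate slides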
[8] = biological target: Concanavalin-A (Canavalia ensiformis) (UniProt P02866); experiment: compounds binding concanavalin A lectin – biochemical, small-molecule microarray, Alexa647 label, 635 nm, artefact control for SMM control protein annotation, primary screen (AID 1127); details: ConA-A647 binding fluorescence, higher = more signal;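 further: z combines 667 nm emission intensity with signal-to-noise across three replicate slides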
[9] = compounds binding Alexa647 anti-His antibody – biochemical, small-molecule microarray, 635 nm fluorescence, artefact control for SMM control protein annotation, primary screen (AID 1128); details: higher = more signal;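 further: score merges feature fluorescence with signal-to-noise for each printed compound spot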
[10] = system: Human papillomavirus type 1a E7 protein (residues 1-88); experiment: HPV1a E7 small-molecule binders, primary screen, biochemical, small-molecule microarray, residues 1-88, 635 nm (AID 1129); details: small-molecule microarray binding, fluorescence 635 nm; higher = more signal
[11] = biological target: Focal adhesion kinase 1 (Homo sapiens) (UniProt Q05397); experiment: PTK2 protein binding on printed compound slides – biochemical, small-molecule microarray, 635/667 nm fluorescence, BSA, DTT, primary screen (AID 1130); details: 635 nm fluorescence, higher = more signal;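 further: composite of spot emission at 667 nm and signal to noise over triplicate slides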
[12] = system: Fibrinogen (Alexa647-labelled); experiment: Alexa647-fibrinogen binding to printed small molecules – biochemical, small-molecule microarray, 635/667 nm fluorescence, artefact control for SMM control-protein annotation, profiling panel (AID 1131); details: fibrinogen-A647 binding fluorescence, higher = more signal;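 further: z-score merges 667 nm fluorescence with per-spot signal-to-noise over triplicate slides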
[13] = biological target: Follistatin (Homo sapiens) (UniProt P19883); experiment: FST protein binding to printed compounds – biochemical, small-molecule microarray, 635/667 nm fluorescence, primary screen (AID 1132); details: 635 nm fluorescence, higher = more signal
[14] = biological target: Fibroblast growth factor 2 (Homo sapiens) (UniProt P09038); experiment: basic fibroblast growth factor binding to printed compounds – biochemical, small-molecule microarray, 635/667 nm fluorescence, primary screen (AID 1133); details: FGF2, fluorescence 635/667, higher = more signal
[15] = JC-1 mitochondrial potential readout, lung cancer cells – cell-based, A549, JC-1 fluorescence, basal, 24 h, 100 nL, profiling panel (AID 1138); details: higher = more signal;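 further: A549 lung adenocarcinoma cells under basal conditions with no added stimulus; test concentration not given here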
Lefty1 = Lefty1 protein binding to printed compounds – biochemical, small-molecule microarray, 635/667 nm fluorescence, primary screen (AID 1139); details: fluorescence 635/667, higher = more signal
[16] = system: wheat germ agglutinin (Triticum aestivum), Alexa647-labelled; experiment: Alexa647-WGA lectin binding to printed small molecules – biochemical, small-molecule microarray, 635/667 nm fluorescence, artefact control for SMM control-protein annotation, profiling panel (AID 1140); details: WGA-A647 binding, 635 nm fluorescence, higher = more signal;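 further: score merges 667 nm feature emission with signal to noise over triplicate slides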
[17] = biological target: Luciferin 4-monooxygenase (Photinus pyralis) (UniProt P08659); experiment: inhibition of purified Photinus pyralis luciferase – biochemical, luminescence, purified enzyme, 2006 set, primary screen (AID 1141); details: purified firefly luciferase, SteadyGlo luminescence, 30 min; higher = more signal, called active from +8 up or from −8 down;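 further: cell-free assay with purified firefly luciferase at 100 ng per well in PBS; test concentration not given here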
Sequence of Luciferin 4-monooxygenase (Photinus pyralis) (P08659 whole entry, looked up): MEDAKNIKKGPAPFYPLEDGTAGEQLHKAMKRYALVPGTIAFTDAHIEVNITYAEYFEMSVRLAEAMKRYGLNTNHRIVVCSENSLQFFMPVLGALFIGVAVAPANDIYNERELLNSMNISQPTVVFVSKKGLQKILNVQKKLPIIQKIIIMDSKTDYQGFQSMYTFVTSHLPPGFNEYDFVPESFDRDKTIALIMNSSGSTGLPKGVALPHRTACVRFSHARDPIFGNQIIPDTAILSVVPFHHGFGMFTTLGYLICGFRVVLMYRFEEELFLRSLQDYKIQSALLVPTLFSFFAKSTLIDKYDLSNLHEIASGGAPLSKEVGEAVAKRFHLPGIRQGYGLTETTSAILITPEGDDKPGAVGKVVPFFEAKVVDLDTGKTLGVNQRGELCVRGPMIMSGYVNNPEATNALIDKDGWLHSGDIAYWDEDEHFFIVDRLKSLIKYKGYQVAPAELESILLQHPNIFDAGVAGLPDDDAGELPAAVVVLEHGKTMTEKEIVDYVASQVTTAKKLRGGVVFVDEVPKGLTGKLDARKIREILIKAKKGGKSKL

Sequence of Fibroblast growth factor 2 (Homo sapiens) (P09038 whole entry, looked up): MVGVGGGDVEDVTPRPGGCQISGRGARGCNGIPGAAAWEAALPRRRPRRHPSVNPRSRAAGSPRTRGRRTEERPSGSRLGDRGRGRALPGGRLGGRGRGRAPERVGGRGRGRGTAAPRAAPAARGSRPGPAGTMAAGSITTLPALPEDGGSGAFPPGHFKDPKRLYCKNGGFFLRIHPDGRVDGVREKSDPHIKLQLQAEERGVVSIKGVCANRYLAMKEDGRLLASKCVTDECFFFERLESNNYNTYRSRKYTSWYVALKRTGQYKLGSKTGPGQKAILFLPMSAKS
Sequence of Concanavalin-A (Canavalia ensiformis) (P02866 whole entry, looked up): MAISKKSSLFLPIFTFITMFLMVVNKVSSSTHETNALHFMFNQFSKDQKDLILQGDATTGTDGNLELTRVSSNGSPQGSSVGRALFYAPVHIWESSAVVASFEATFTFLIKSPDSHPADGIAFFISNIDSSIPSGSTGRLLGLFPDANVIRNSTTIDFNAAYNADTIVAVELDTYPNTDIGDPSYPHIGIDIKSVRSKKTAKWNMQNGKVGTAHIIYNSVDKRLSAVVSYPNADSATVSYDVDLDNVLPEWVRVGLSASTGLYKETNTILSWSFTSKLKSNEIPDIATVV
Sequence of Focal adhesion kinase 1 (Homo sapiens) (Q05397 whole entry, looked up): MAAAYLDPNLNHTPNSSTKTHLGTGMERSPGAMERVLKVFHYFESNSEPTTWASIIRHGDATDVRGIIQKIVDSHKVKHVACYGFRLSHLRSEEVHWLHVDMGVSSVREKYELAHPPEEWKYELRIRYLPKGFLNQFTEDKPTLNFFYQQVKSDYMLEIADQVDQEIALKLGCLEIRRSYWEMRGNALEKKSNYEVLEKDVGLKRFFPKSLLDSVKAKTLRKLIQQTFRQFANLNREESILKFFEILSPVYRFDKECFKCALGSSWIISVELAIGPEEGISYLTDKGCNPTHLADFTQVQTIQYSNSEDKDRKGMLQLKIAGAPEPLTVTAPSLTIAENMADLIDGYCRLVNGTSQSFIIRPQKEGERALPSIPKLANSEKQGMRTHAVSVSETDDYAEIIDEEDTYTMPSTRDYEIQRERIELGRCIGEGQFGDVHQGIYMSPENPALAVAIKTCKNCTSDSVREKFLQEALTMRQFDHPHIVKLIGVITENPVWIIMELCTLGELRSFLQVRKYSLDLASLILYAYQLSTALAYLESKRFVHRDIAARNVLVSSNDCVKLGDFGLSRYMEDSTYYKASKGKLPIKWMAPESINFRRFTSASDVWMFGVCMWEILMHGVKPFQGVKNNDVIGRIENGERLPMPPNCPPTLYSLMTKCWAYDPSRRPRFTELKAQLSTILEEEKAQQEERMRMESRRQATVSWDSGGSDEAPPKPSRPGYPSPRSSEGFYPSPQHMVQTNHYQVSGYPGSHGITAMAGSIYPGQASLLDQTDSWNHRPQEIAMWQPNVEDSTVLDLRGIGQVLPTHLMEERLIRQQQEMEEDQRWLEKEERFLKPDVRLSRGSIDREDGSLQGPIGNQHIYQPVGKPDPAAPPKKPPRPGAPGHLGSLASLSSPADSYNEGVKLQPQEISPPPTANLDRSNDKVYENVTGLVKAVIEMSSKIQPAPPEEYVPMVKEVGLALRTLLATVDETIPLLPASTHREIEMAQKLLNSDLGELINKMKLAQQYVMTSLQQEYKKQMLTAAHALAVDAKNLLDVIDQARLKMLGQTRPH
Sequence of Follistatin (Homo sapiens) (P19883 whole entry, looked up): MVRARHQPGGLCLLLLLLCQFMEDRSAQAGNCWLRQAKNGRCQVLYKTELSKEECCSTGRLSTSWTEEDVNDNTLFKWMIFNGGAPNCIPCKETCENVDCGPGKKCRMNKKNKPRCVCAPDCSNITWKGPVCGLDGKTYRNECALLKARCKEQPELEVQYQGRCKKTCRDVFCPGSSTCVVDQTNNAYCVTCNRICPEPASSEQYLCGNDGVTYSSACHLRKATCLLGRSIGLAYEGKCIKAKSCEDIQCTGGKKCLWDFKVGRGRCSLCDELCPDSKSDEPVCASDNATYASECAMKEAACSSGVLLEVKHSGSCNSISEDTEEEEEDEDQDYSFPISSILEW
Sequence of Albumin (Bos taurus) (P02769 whole entry, looked up): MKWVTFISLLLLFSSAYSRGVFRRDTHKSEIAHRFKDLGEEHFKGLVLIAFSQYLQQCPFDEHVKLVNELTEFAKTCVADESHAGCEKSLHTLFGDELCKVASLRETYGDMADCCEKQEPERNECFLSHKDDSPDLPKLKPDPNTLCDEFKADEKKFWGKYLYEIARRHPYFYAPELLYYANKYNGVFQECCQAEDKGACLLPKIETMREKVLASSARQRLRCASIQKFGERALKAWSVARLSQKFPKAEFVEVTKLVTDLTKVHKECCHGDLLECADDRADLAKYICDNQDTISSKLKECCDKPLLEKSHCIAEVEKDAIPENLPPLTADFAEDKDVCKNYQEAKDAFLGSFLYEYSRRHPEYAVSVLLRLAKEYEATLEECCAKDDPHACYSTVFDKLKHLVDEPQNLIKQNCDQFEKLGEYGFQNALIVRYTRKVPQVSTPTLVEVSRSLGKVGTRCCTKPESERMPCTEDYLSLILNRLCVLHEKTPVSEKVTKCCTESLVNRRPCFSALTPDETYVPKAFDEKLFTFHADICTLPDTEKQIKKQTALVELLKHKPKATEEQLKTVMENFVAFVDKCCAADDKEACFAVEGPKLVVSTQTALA

Row | SMILES | composite z-score (Albumin (Bos taurus)) | composite Z-score [1] | composite z-score [2] | composite z-score [3] | composite z-score [4] | composite z-score [5] | composite z-score [6] | composite z-score (Sam68 (KHDRBS1)) | composite z-score [7] | composite z-score [8] | composite z-score [9] | composite z-score [10] | composite z-score [11] | composite z-score [12] | composite z-score [13] | composite z-score [14] | z-score [15] | composite z-score (Lefty1) | composite z-score [16] | z-score [17]
1 | CCN(CC)c1ccc(N2CC=CC34O[C@@H]5C=CCCOC(=O)C5[C@H]3C(=O)N(CCCCCCO)[C@@H]4C2=O)cc1 (stereo not given in full) | 0.254 | 0.469 (inactive) | -0.276 | -0.203 | 0.885 | 2.79 | 1.46 | 0.114 | -0.489 | -0.1 | 1.43 | 0.321 | 0.899 | -1.15 | -0.372 | -0.551 | -0.115 | 0.0079 | 0.623 | -4.35 (inactive)
2 | COC(=O)C(CC#Cc1ccc2c(c1)[C@]1(C(=O)N2)[C@H](c2ccc(OCCO)cc2)N2[C@H](c3ccccc3)[C@H](c3ccccc3)OC(=O)[C@H]2[C@@H]1C(=O)Nc1nc2ccccc2s1)C(=O)OC | 0.959 | -0.0045 (inactive) | 0.0038 | -0.183 | 0.546 | 2.4 | -0.065 | 1.31 | 0.326 | 1.16 | 1.6 | 1.23 | 0.633 | 0.998 | 0.989 | 0.408 | -2.05 | 0.417 | 0.638 | -0.877 (inactive)
3 | C=C[C@H](CO)NS(=O)(=O)c1ccc(Br)cc1 | 0.158 | 0.058 (inactive) | 0.234 | -0.127 | -0.0876 | 1 | 0.117 | 0.562 | 0.704 | 0.549 | 0.461 | 0.446 | 0.179 | 0.28 | 1.06 | 0.464 | 1.19 | 0.28 | 0.279 | -0.877 (inactive)
